Experimental data published in PubChem BioAssay (NCATS).
Where “and” joins values, the source holds several entries; their conditions need not be identical. Equal entries are not always repeated. Results filed as inconclusive are left out. Some structures have more than one record in an assay (separate samples or runs), and their calls can disagree. Calls of active or inactive are those of the source. Calls follow the shape of the dose curve; as a rule, active = well fitted curve in the direction sought with a large enough effect; inconclusive = small, poorly fitted or top-dose-only effect, or another doubt; inactive = no such curve, though single readings can be large; an effect the other way counts as inactive or inconclusive.

Legend:
[1] = Viability qHTS for spleen associated tyrosine kinase inhibitor (SYKi) naive MV4-11 cells (AID 1963823); also: nearly all actives have a fitted effect of over 40% in size
How it was run: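 SYKi-naive MV4-11 AML cells, 500 per well, were exposed to library compounds for 72 hr at 37 C, 5% CO2. Viability was then read by CellTiter-Glo luminescence after 10 min at room temperature.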

[2] = Viability qHTS for spleen associated tyrosine kinase inhibitor (SYKi) drug resistant MV4-11 cells (AID 1963824); also: nearly all actives have a fitted effect of over 35% in size
How it was run: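 SYK inhibitor-resistant MV4-11 AML cells, 500 per well, added to predispensed compounds and incubated 72 hr at 37 C, 5% CO2. Viability measured by CellTiter-Glo luminescence after 10 min at room temperature.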

[3] = Cellular viability qHTS for adrenocortical cancer (ACC) cell line SW-13 (AID 1963989); conditions: SW-13 ACC cells viability, CellTiter-Glo, 48 h; activity (max response): stronger effect = lower value; also: nearly all actives have a fitted effect of over 65% in size;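 as to activity (max response): cells grown in serum-free medium with ITS supplement; % is scaled to controls: 0 for no effect and ±100 for the full control effect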
How it was run: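 Here, serum-free SW-13 cultures were dosed up to 46 uM. Following 48 h, ATP-dependent luminescence (CellTiter-Glo) reported viable cells, and logistic modeling produced IC50 values.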
Potency is read from the fitted curve at half-maximal effect.

Row | Compound | Potency [1] | Potency [2] | activity (max response) [3] | Potency [3] | viability (% of control) [1] | viability, % of control [2]
1 | NCc1ccc(S(N)(=O)=O)cc1 | inactive | inactive | -8.11% (inactive) | – | – | –
2 | O=C(O)CCCCC(=O)O | inactive | inactive | 10.5% (inactive) | – | – | –
3 | Cc1c(F)ccc(C(=O)Nc2cc([N+](=O)[O-])ccc2N2CCN(C)CC2)c1Cl | 1.32 µM (active) | 2.91 µM (active) | -19.1% (inactive) | – | – | –
4 | CO[C@H]1/C=C\C=C(\C)C(=O)NC2=CC(=O)C(NCCN(C)C)=C(C[C@@H](C)C[C@H](OC)[C@H](O)[C@@H](C)/C=C(/C)[C@@H]1OC(N)=O)C2=O | 0.0332 µM (active) | 0.0833 µM (active) | – | 0.282 µM (active) | – | –
5 | CC1=C(c2ccc(O)cc2)[C@H](c2ccc(OCCN3CCCCC3)cc2)Oc2cc(O)ccc21 | 8.33 µM (active) | 8.33 µM (active) | -12% (inactive) | – | – | –
6 | Cc1[nH]nc(C(F)(F)F)c1Cc1sc2c(c1C(=O)N1C[C@](C)(O)CO1)c(=O)n(C)c(=O)n2C(C)C | inactive | inactive | 14.8% (inactive) | – | – | –
7 | CCOC(=N)c1nc2ccc3ncnc(Nc4cc(F)c(F)cc4Cl)c3c2s1 | 7.42 µM (active) | 7.42 µM (active) | -16.7% (inactive) | – | – | –
8 | Cc1cc(CS(=O)(=O)c2ccccc2)cc(OCc2ccc(CN3CCC[C@@H]3CO)cc2)c1 | 16.6 µM (active) | 16.6 µM (active) | – | 28.2 µM (active) | – | –
9 | CSc1ccc2c(c1)N(CCC1CCCCN1C)c1ccccc1S2 (stereo unspecified) | 15 µM (active) | 13.3 µM (active) | – | 16.4 µM (active) | – | –
10 | CN(C)CCCOC1(Cc2ccccc2)CCCCCC1 | inactive | inactive | 2.61% (inactive) | – | – | –
11 | Cc1ccc(NC(=O)Nc2nnc(Sc3ncnc4cc(OCCCN5CCOCC5)ccc34)s2)cc1 | 0.0148 µM (active) | 0.0166 µM (active) | -9.58% (inactive) | – | – | –
12 | NS(=O)(=O)c1cc2c(cc1Cl)NC(CSCc1ccccc1)=NS2(=O)=O | inactive | inactive | -2.17% (inactive) | – | – | –
13 | CC1=C(CC(=O)O)c2cc(F)ccc2/C1=C\c1ccc(S(C)=O)cc1 (stereo unspecified) | inactive | inactive | 1.22% (inactive) | – | – | –
14 | CC(C)(O)CNc1ncc(-c2ccnc(Nc3ccncc3)n2)c(CC2CC2)n1 | 1.48 µM (active) | 1.18 µM (active) | – | 14.1 µM (active) | – | –
15 | CC(=O)/C=C/C=C1/C2CCC(C2)C1(C)C (stereo unspecified) | inactive | inactive | 6.09% (inactive) | – | – | –
16 | COc1ccccc1C(=O)Nc1cc2c(cc1N1CCCC1)n(C)c(=O)n2C | 8.2 µM (active) | 9.34 µM (active) | -26.1% (inactive) | – | – | –
17 | CC(COc1ccccc1)NC(C)C(O)c1ccc(O)cc1 (stereo unspecified) | inactive | inactive | 3.43% (inactive) | – | – | –
18 | CC[C@H](CC#N)OC(=O)N[C@@H](C)c1cccc(NC(=O)Nc2ccc(-c3cnco3)c(OC)c2)c1 | 326 nM (active) and 263 nM (active) | 231 nM (active) and 263 nM (active) | – | 28.2 µM (active) | – | –
19 | COc1ccc(Cl)c(Nc2ncnc3cc(OCC4CCN(C)CC4)c(OC)cc23)c1 | 5.25 µM (active) | 5.17 µM (active) | – | 15.8 µM (active) | – | –

Row | Compound | Potency [1] | Potency [2] | activity (max response) [3] | Potency [3] | viability (% of control) [1] | viability, % of control [2]
20 | NS(=O)(=O)c1cc(-c2nn[nH]n2)c(NCc2cccs2)cc1Cl | inactive | inactive | 11.4% (inactive) | – | – | –
21 | O=C1OC(CN2CCOCC2)CN1/N=C/c1ccc([N+](=O)[O-])o1 (stereo unspecified) | inactive | 8.41 µM (active) | -3.41% (inactive) | – | – | –
22 | COc1ccc(CNC(=O)c2cc(-c3cncc(Cl)c3)cnc2-c2ccccn2)nc1OC | inactive | inactive | -20.5% (inactive) | – | – | –
23 | CC(=O)Nc1c(I)cc(I)c(C(=O)O)c1I | inactive | inactive | -1.35% (inactive) | – | – | –
24 | O=C(Nc1ccc(OC(F)(F)Cl)cc1)c1cnc(N2CC[C@@H](O)C2)c(-c2ccn[nH]2)c1 | 5.9 µM (active) | 6.61 µM (active) | – | 20 µM (active) | – | –
25 | COc1c(C)c2c(c(O)c1C/C=C(\C)CCC(=O)O)C(=O)OC2 | 750 nM (active) and 1.32 µM (active) | 473 nM (active) and 934 nM (active) | -49% (inactive) | – | – | –
26 | CC(C)(C)c1[nH]cnc1/C=c1\[nH]c(=O)/c(=C/c2ccccc2)[nH]c1=O | 0.0833 µM (active) | 0.0934 µM (active) | – | 0.0398 µM (active) | – | –
27 | CC1(C)OCCn2c1nc1c(N3CCOCC3)nc(-c3cnc(N)nc3)nc12 | 1.32 µM (active) | 2.95 µM (active) | -17.2% (inactive) | – | – | –
28 | O=S(=O)(O)c1ccc2nc(-c3ccccc3)[nH]c2c1 | inactive | inactive | -14% (inactive) | – | – | –
29 | CCNC1(C(N)=O)CCN(c2ncnc3c2nc(-c2ccccc2Cl)n3-c2ccc(Cl)cc2)CC1 | 7.42 µM (active) | 16.6 µM (active) | -4.01% (inactive) | – | – | –
30 | C=C[C@H]1CN2CC[C@H]1C[C@@H]2[C@@H](O)c1ccnc2ccc(OC)cc12 | inactive | inactive | 6.85% (inactive) | – | – | –
31 | C[C@@H]1C[C@H]2[C@@H]3C[C@H](F)C4=CC(=O)C(Cl)=C[C@]4(C)[C@@]3(F)[C@@H](O)C[C@]2(C)[C@@]1(O)C(=O)CO | 4.73 µM (active) | 11.9 µM (active) | -6.49% (inactive) | – | – | –
32 | O=C(NO)c1cnc(N2C[C@H]3C[C@@H]2CN3c2cc(C(F)(F)F)ccn2)nc1 | 2.35 µM (active) | 2.35 µM (active) | – | 10 µM (active) | – | –
33 | CC(C)OP(=O)(CP(=O)(OC(C)C)OC(C)C)OC(C)C | inactive | inactive | 9.07% (inactive) | – | – | –
34 | CCC1NC(=O)c2cc(S(N)(=O)=O)c(Cl)cc2N1 (stereo unspecified) | inactive | inactive | 11.8% (inactive) | – | – | –
35 | CCN[C@H]1CN(CCCOC)S(=O)(=O)c2sc(S(N)(=O)=O)cc21 | inactive | inactive | 7.66% (inactive) | – | – | –
36 | Cc1ncc(NC(=O)c2cccc(C(F)(F)F)c2)cc1-c1cnc(OC2CCOCC2)c(N2CCOCC2)c1 | 6.61 µM (active) | 5.9 µM (active) | – | 22.4 µM (active) | – | –
37 | N[C@@H](Cc1ccc(O)cc1)C(=O)O | – | – | 7.19% (inactive) | – | 88.5% [at 9.25 µM] (inactive) | 81.6% [at 9.25 µM] (inactive)
38 | CCN(CC)CCOC(=O)c1ccc(N)cc1 | inactive | inactive | 7.42% (inactive) | – | – | –

Row | Compound | Potency [1] | Potency [2] | activity (max response) [3] | Potency [3] | viability (% of control) [1] | viability, % of control [2]
39 | COc1cc2ncnc(Oc3cccc(NC(=O)Nc4cc(C(C)(C)C(F)(F)F)on4)c3)c2cc1OC | 0.164 µM (active) | 0.291 µM (active) | -26.2% (inactive) | – | – | –
40 | CN1CCC(Nc2ncc3ncnc(Nc4ccc(F)c(Cl)c4)c3n2)CC1 | 9.44 µM (active) and 9.2 µM (active) | 18.8 µM (active) and 11.6 µM (active) | – | 18.4 µM (active) | – | –
41 | CCCCN(CCCC)CCCOC(=O)c1ccc(N)cc1 | inactive | inactive | -3.65% (inactive) | – | – | –
42 | CCOC(=O)c1ccnc(CNCC(=O)N(CC)CCN(C)C)c1 | inactive | inactive | -23.8% (inactive) | – | – | –
43 | C=C1c2cccc(O)c2C(O)=C2C(=O)[C@]3(O)C(O)=C(C(N)=O)C(=O)[C@@H](N(C)C)[C@@H]3[C@@H](O)[C@H]12 | inactive | inactive | 3.29% (inactive) | – | – | –
44 | CC1(N)CCN(c2cccnc2NC(=O)c2nc(-c3ncccc3C(F)(F)F)cnc2N)CC1 | 5.9 µM (active) | 11.8 µM (active) | – | 17.8 µM (active) | – | –
45 | C[C@H](NC(=O)c1c(N)nn2cccnc12)c1cc2cccc(C#Cc3cnn(C)c3)c2c(=O)n1-c1ccccc1 | 7.23 µM (active) | 7.23 µM (active) | -17.5% (inactive) | – | – | –
46 | C=CC(=O)N1CC[C@@H](Oc2nc(Nc3ccc(N4CCC(N5CCN(C)CC5)CC4)cc3)c(C(N)=O)nc2CC)C1 | 0.0323 µM (active) | 0.091 µM (active) | – | 1.43 µM (active) | – | –
47 | C/C(=N\NC(=O)c1cccc(S(=O)(=O)N2CCOCC2)c1)c1cc(Cl)ccc1O | 0.525 µM (active) | 0.742 µM (active) | – | 8.91 µM (active) | – | –
48 | Cc1ccc(S(=O)(=O)Nc2cc(-c3ccc(C#N)s3)ccc2C)cc1 | 0.0295 µM (active) | 0.0332 µM (active) | – | 0.0447 µM (active) | – | –
49 | O=C(c1ccc(/C=C/c2n[nH]c3ccccc23)cc1)N1CCNCC1 | 0.058 µM (active) | 0.206 µM (active) | -10.3% (inactive) | – | – | –
50 | CCn1nc(C2CCN(C(=O)CCO)CC2)nc1-c1cnc(N)c(-c2nnc(C(C)(C)C)o2)n1 | 5.25 µM (active) | 5.25 µM (active) | -18.1% (inactive) | – | – | –
51 | Cc1c(NC(=O)c2cc(C(N)=O)nc3cc(F)ccc23)c(C(F)(F)F)nn1Cc1ccc(C#N)cc1 | inactive and 14.8 µM (active) | inactive | -7.79% (inactive) | – | – | –
52 | CC[C@H](Nc1ncnc2nc[nH]c12)c1oc2ccccc2c(=O)c1-c1cccc(F)c1 | 5.9 µM (active) | 14.8 µM (active) | -13.2% (inactive) | – | – | –
53 | CC1=C(C(=O)O)N2C(=O)[C@@H](NC(=O)[C@H](N)c3ccccc3)[C@H]2SC1 | inactive | inactive | 10% (inactive) | – | – | –
54 | Nc1nc(F)nc2c1ncn2[C@@H]1O[C@H](COP(=O)(O)O)[C@@H](O)[C@@H]1O | 8.33 µM (active) | 14.8 µM (active) | -12.7% (inactive) | – | – | –
55 | Cc1cc(C(=O)Nc2cc(Nc3ccc4c(/C=C/c5ccccn5)n[nH]c4c3)ccc2F)n(C)n1 | 9.2 µM (active) and 5.25 µM (active) | 9.2 µM (active) and 5.25 µM (active) | – | 22.4 µM (active) | – | –
56 | CC(C)(C(=O)O)c1ccc(C(O)CCCN2CCC(C(O)(c3ccccc3)c3ccccc3)CC2)cc1 (stereo unspecified) | inactive | inactive | -2.55% (inactive) | – | – | –
57 | Cc1nc(NC(=O)N2CCC[C@H]2C(N)=O)sc1-c1csc(C(C)(C)C)n1 | 7.42 µM (active) | 7.42 µM (active) | -23.3% (inactive) | – | – | –
